From PubChem BioAssay
MBD2 DNA inh: blocks human MBD2 binding to methylated DNA. 0.31% of 370,000 active. AID 686964. TR-FRET, MBD2 binding to methylated oligonucleotide. inhibition, % at 4.4 µM; in the data active means inhibition above about 13%
rCAG binder: molecules binding r(CAG) RNA repeats. r(CAG) RNA repeat, TO-PRO-1 dye displacement fluorescence. inhibition, % at 3 µM. 1.3% of 370,000 active. AID 651821;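 active means inhibition above the plate cutoff, the mean of all test compounds on that plate plus 3 SD, cut at about 35% in these data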;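 further: higher means more dye released from RNA so lower well fluorescence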
ABHD5 PLIN5 PPI: inhibitors of human ABHD5-perilipin-5 interaction; Q00G26+Q8WTS1; Split G. princeps luciferase complementation, luminescence, 4 h; inhibition, % at 4 µM; 0.78% of 360,000 active; AID 602281;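 active means inhibition above the mean inhibition across every tested compound plus 3 SD, cut at about 22% in these data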
PRMT1 FP inh: blocks human protein arginine methyltransferase 1 | 1.3% of 370,000 active | inhibition, % at 2.79 µM | Q99873 | recombinant PRMT1, activity-based probe fluorescence polarization;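 active means inhibition above about 21% made by adding two undisclosed values, limit read from the data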
LEDGF integ inh: blocks HIV-1 LEDGF/p75-dependent DNA integration | TR-FRET IN-LEDGF/p75 DNA integration, Eu/Cy5 | inhibition, % at 3.7 µM | 0.64% of 370,000 active | AID 743269;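 active means inhibition above the screen-wide mean plus 3 SD, cut at about 13% in these data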;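 further: signal is the Cy5 over europium emission ratio at 671 and 618 nm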
UHRF1 MBD2 ctr: human UHRF1 methylated DNA binding inhibitors; Q96T88; UHRF1 binding to methylated oligo, TR-FRET; inhibition, % at 4.4 µM; 0.75% of 370,000 active; AID 687016; in the data active means inhibition above about 21%;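 further: UHRF1 SRA domain binding a hemimethylated CpG hairpin DNA probe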
Hits are given with their value. An excerpt weighted towards active compounds, which were near 4.1% of everything screened.

CCCS(=O)(=O)c1cn2cccc(N)c2c1S(=O)(=O)CCC was read as MBD2 DNA inh inactive, rCAG binder inactive, ABHD5 PLIN5 PPI inactive, PRMT1 FP inh 33.0, LEDGF integ inh inactive and UHRF1 MBD2 ctr inactive.
Screening CCOC(=O)CC[C@@H]1CC[C@]2(CCCN(S(=O)(=O)c3ccccc3)C2)O1 returned MBD2 DNA inh inactive, rCAG binder inactive, PRMT1 FP inh inactive, LEDGF integ inh inactive and UHRF1 MBD2 ctr inactive.
Screening Cc1ccc(/C=C/C(=O)c2ccccc2O)cc1 returned MBD2 DNA inh inactive, rCAG binder inactive, ABHD5 PLIN5 PPI inactive, PRMT1 FP inh inactive, LEDGF integ inh inactive and UHRF1 MBD2 ctr inactive.
Screening COC(=O)[C@H](Cc1ccccc1)N1CC=CS1(=O)=O returned MBD2 DNA inh inactive, rCAG binder inactive, PRMT1 FP inh inactive, LEDGF integ inh inactive and UHRF1 MBD2 ctr inactive.
`C#CCOCCOCCOCCNc1nc(N2CCN(C(=O)CCCCCCCCCCNC(=O)[C@@H](CCSC)n3cc(CCO)nn3)CC2)nc(N2CCN(C(=O)CCCCCCCCCCNC(=O)[C@H]([C@@H](C)CC)n3cc(CCCCN=C(N)N)nn3)CC2)n1` gave ABHD5 PLIN5 PPI 57.3.
For O=C(N[C@H](C(=O)N1CCC[C@H]1C(=O)NCCc1ccccc1Cl)C1CCCCC1)c1ccc(Cl)c(Cl)c1 the results were MBD2 DNA inh inactive, rCAG binder inactive, PRMT1 FP inh inactive, LEDGF integ inh inactive and UHRF1 MBD2 ctr inactive.
`COC(=O)C1CN(C2CCCC2)CCS(=O)(=O)N1Cc1cn(Cc2ccccc2)nn1` (configuration not stated) gave MBD2 DNA inh inactive, rCAG binder inactive, PRMT1 FP inh inactive, LEDGF integ inh inactive and UHRF1 MBD2 ctr inactive.
For C=C1CC(COc2ccc3c(C)c(Cl)c(=O)oc3c2)(c2ccccc2)OC1=O (configuration not stated) the results were MBD2 DNA inh inactive, rCAG binder inactive, ABHD5 PLIN5 PPI 62, PRMT1 FP inh inactive, LEDGF integ inh inactive and UHRF1 MBD2 ctr inactive.
For CCc1cc(SC#N)cc(C)c1NC(=O)CCl the results were MBD2 DNA inh inactive, rCAG binder inactive, ABHD5 PLIN5 PPI inactive, PRMT1 FP inh 31, LEDGF integ inh inactive and UHRF1 MBD2 ctr inactive.
COC(=O)c1ccc2nc(-c3cccc(Cl)c3)c(Cc3cccc(Cl)c3)n2c1 was read as MBD2 DNA inh inactive, rCAG binder inactive, ABHD5 PLIN5 PPI inactive, PRMT1 FP inh inactive, LEDGF integ inh inactive and UHRF1 MBD2 ctr 23.
`O=C(c1cc(N2C(=O)C3C4CCC(C4)C3C2=O)ccc1Cl)N1CCN(c2ccc(F)cc2)CC1` (configuration not stated) gave MBD2 DNA inh inactive, rCAG binder inactive, ABHD5 PLIN5 PPI inactive, PRMT1 FP inh inactive, LEDGF integ inh inactive and UHRF1 MBD2 ctr inactive.
CCOC(=O)C1CCCN(Cc2cc(=O)oc3cc(C)c(C(C)C)cc23)C1 (configuration not stated) was read as MBD2 DNA inh inactive, rCAG binder inactive, ABHD5 PLIN5 PPI inactive, PRMT1 FP inh inactive, LEDGF integ inh inactive and UHRF1 MBD2 ctr 26.
For COC1=CC(=Cc2c(N)n3nc(CC(=O)N4CCCCC4)sc3nc2=O)C=C(OC)C1=O the results were MBD2 DNA inh inactive, rCAG binder inactive, ABHD5 PLIN5 PPI inactive, PRMT1 FP inh inactive, LEDGF integ inh inactive and UHRF1 MBD2 ctr 32.1.
Screening O=C1CCCN1CC(O)CS(=O)(=O)Cc1ccccc1 (configuration not stated) returned MBD2 DNA inh inactive, rCAG binder inactive, ABHD5 PLIN5 PPI inactive, PRMT1 FP inh inactive, LEDGF integ inh inactive and UHRF1 MBD2 ctr inactive.
CC(=O)C1=C(C)N(Cc2ccc(F)cc2)C(=S)NC1c1ccccc1 (configuration not stated) was read as MBD2 DNA inh inactive, rCAG binder inactive, PRMT1 FP inh inactive, LEDGF integ inh inactive and UHRF1 MBD2 ctr inactive.
Screening COc1cc(-c2nnc(NC(=O)c3ccc(S(=O)(=O)N4CCOCC4)cc3)o2)cc(OC)c1OC returned MBD2 DNA inh inactive, rCAG binder inactive, PRMT1 FP inh inactive, LEDGF integ inh inactive and UHRF1 MBD2 ctr 82.
COC(=O)C[C@@H]1C[C@H]2c3cc(NC(=O)Nc4ccccc4F)ccc3O[C@H]2[C@@H](CO)O1 was read as MBD2 DNA inh inactive, rCAG binder inactive, PRMT1 FP inh inactive, LEDGF integ inh inactive and UHRF1 MBD2 ctr inactive.
Screening Cc1c(NC(=O)CN2CCN(c3ccc(O)cc3)CC2)c(=O)n(-c2ccccc2)n1C returned MBD2 DNA inh inactive, rCAG binder inactive, ABHD5 PLIN5 PPI inactive, PRMT1 FP inh 22.9, LEDGF integ inh inactive and UHRF1 MBD2 ctr inactive.
